# Laboratory results taken from PubChem BioAssay AID2427 (National Center for Advancing Translational Sciences (NCATS), 2010).
# Active and inactive are the calls of the source.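 How the source made its calls: active means melting temperature shift above 3 C; inconclusive means shift above 1 C but not above 3 C; inactive means the rest.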
# Molecular target: 15-hydroxyprostaglandin dehydrogenase [NAD(+)] (Homo sapiens) (UniProt P15428)
# Assay: Thermal Shift Assay for Inhibitors of HPGD (15-Hydroxyprostaglandin Dehydrogenase)
# Conditions: Recombinant HPGD thermal shift, SYPRO orange DSF, at 250 µM, stronger effect = higher value
# Description: Assay Overview: Human 15-Hydroxyprostaglandin dehydrogenase (HPGD) catalyzes the inactivation of prostaglandin E2, and plays a major role in cancer biology by antagonizing the oncogenic potential of cyclooxygenase type 2 (COX2). Studies to assess the stability of human 15-PGDH in presence of compounds was performed as described (Niesen et al., 2007) with variations. References 1. Myung SJ, Rerko RM, Yan M, Platzer P, Guda K, Dotson A, Lawrence E, Dannenberg AJ, Lovgren AK, Luo G, Pretlow TP, Newman RA, Willis J, Dawson D, Markowitz SD. 15-Hydroxyprostaglandin dehydrogenase is an in vivo suppressor of colon tumorigenesis. Proc Natl Acad Sci U S A. 2006 Aug 8;103(32):12098-102. 2. Yan M, Rerko RM, Platzer P, Dawson D, Willis J, Tong M, Lawrence E, Lutterbaugh J, Lu S, Willson JK, Luo G, Hensold J, Tai HH, Wilson K, Markowitz SD. 15-Hydroxyprostaglandin dehydrogenase, a COX-2 oncogene antagonist, is a TGF-beta-induced suppressor of human gastrointestinal cancers. Proc Natl Acad Sci U S A. 2004 Dec 14;101(50):17468-73. 3. Yang L, Amann JM, Kikuchi T, Porta R, Guix M, Gonzalez A, Park KH, Billheimer D, Arteaga CL, Tai HH, Dubois R, Carbone DP, Johnson DH. Inhibition of Epidermal Growth Factor Receptor Signaling Elevates 15-Hydroxyprostaglandin Dehydrogenase in Non-Small-Cell Lung Cancer. Cancer Res. 2007 Jun 15;67(12):5587-5593. 4. Niesen FH, Berglund H, Vedadi M: The use of differential scanning fluorimetry to detect ligand interactions that promote protein stability. Nature protocols 2007; 2:2212-2221 NIH Chemical Genomics Center [NCGC] Structural Genomics Consortium [SGC]
# HPGD was diluted to a final assay concentration of 1 uM in 100 mM Tris buffer, pH 8.0, containing 0.01% Tween-20 and 1:1000 SYPRO orange dye. The final assay volume is 10 ul, with or without 200 uM of either NAD+ or NADH. Compounds were added 1:5 from appropriate stock solutions in 10% (v/v) DMSO to comprise either 50 or 250 uM final concentrations. Heat denaturation curves were recorded using a RT-PCR instrument (Mx3005p, Agilent) applying a temperature gradient of 2 degree C/min. Analysis of the data was performed using DSF Analysis vers. 2.5 (ftp://ftp.sgc.ox.ac.uk/pub/biophysics) and Prism 5.0 (GraphPad Software, Inc.)
# Chain of 15-hydroxyprostaglandin dehydrogenase [NAD(+)] (Homo sapiens) (P15428 whole entry, looked up): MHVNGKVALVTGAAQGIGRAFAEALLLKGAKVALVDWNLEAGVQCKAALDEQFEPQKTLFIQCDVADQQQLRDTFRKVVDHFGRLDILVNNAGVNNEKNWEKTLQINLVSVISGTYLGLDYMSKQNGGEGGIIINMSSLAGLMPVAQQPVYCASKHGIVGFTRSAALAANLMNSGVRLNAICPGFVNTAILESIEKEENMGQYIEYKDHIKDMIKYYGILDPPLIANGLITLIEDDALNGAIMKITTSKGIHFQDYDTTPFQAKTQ
row,SMILES,thermal shift (delta Tm)
1,Fc1ccccc1CSc1nc2ncc(Br)cc2[nH]1,7.6 C (active)
2,Cc1cc(-c2nnc3n2CCCCC3)c(C)n1-c1ccccc1,5 C (active)
3,COc1ccc(-c2cc(C(F)(F)F)n3nc(C(=O)N4CCCCC4)cc3n2)cc1OC,3.9 C (active)
4,Cc1cccc(-n2cnc3cc(C(=O)N4CCCCC4)ccc32)c1,7.3 C (active)
5,O=C(CCc1ccc(Oc2cc([N+](=O)[O-])cc([N+](=O)[O-])c2)cc1)N1CCCCC1,3.1 C (active)
6,COCCNC(=O)C1CCC(Cn2c(=S)[nH]c3ccccc3c2=O)CC1 (stereo not given),3.7 C (active)
7,O=c1[nH]c(SCc2ccccc2Cl)nc2c1CCC2,9.2 C (active)
8,O=C(CSc1nc2ncc(Br)cc2[nH]1)c1cccc([N+](=O)[O-])c1,6.9 C (active)
9,COc1ccc2cc(C(=O)N3CCCCCC3)sc(=O)c2c1OC,3.2 C (active)
10,Cc1ccc(C)c(Cn2nnc3c(=O)[nH]c(C(=O)NCc4ccco4)nc32)c1,7.5 C (active)
11,CCN(CC)C(=O)c1sc2nc(-c3cccs3)cc(-c3ccc(Cl)cc3)c2c1N,0.9 C (inactive)
12,O=C(C1CCC(Cn2c(=S)[nH]c3ccccc3c2=O)CC1)N1CCOCC1 (stereo not given),6 C (active)
13,Cc1ccc(-c2n[nH]c(=S)n2/N=C/C=C\c2ccccc2[N+](=O)[O-])cc1,4.5 C (active)
14,CC1CCCN(C(=O)c2ccc(COc3ccccc3Br)cc2)C1 (stereo not given),3.8 C (active)
15,O=C(c1ccc(N2C(=O)C3CC=C(Cl)CC3C2=O)cc1)N1CCCCC1 (stereo not given),3 C (active)
16,O=C(c1ccc2c(c1)OCO2)N1CCc2ccccc2C1,3.3 C (active)
17,O=C(CSc1nc(-c2ccccc2)nn1C(=O)c1ccccc1)Nc1cccc([N+](=O)[O-])c1,4 C (active)
18,COc1ccc(OC)c(C(=O)c2ccc(C(=O)N3CCCCC3)cc2)c1,3 C (active)
19,O=C(c1ccc2c(c1)OCCO2)N1CCCCC1,3.5 C (active)
20,Cc1ccccc1CSc1nc2ccccc2c(=O)[nH]1,6.1 C (active)

# Same assay, conditions: Recombinant HPGD thermal shift, SYPRO orange DSF, measured here: delta Tm with NADH cofactor, at 250 µM, stronger effect = higher value
row,SMILES,thermal shift (delta Tm)
1,Fc1ccccc1CSc1nc2ncc(Br)cc2[nH]1,1.5 C
2,Cc1cc(-c2nnc3n2CCCCC3)c(C)n1-c1ccccc1,10.5 C
3,COc1ccc(-c2cc(C(F)(F)F)n3nc(C(=O)N4CCCCC4)cc3n2)cc1OC,9.6 C
4,Cc1cccc(-n2cnc3cc(C(=O)N4CCCCC4)ccc32)c1,13.5 C
5,O=C(CCc1ccc(Oc2cc([N+](=O)[O-])cc([N+](=O)[O-])c2)cc1)N1CCCCC1,7.9 C
6,COCCNC(=O)C1CCC(Cn2c(=S)[nH]c3ccccc3c2=O)CC1 (stereo not given),4.7 C
7,O=c1[nH]c(SCc2ccccc2Cl)nc2c1CCC2,1.6 C
8,O=C(CSc1nc2ncc(Br)cc2[nH]1)c1cccc([N+](=O)[O-])c1,1.7 C
9,COc1ccc2cc(C(=O)N3CCCCCC3)sc(=O)c2c1OC,7.8 C
10,Cc1ccc(C)c(Cn2nnc3c(=O)[nH]c(C(=O)NCc4ccco4)nc32)c1,4.8 C
11,CCN(CC)C(=O)c1sc2nc(-c3cccs3)cc(-c3ccc(Cl)cc3)c2c1N,2.9 C
12,O=C(C1CCC(Cn2c(=S)[nH]c3ccccc3c2=O)CC1)N1CCOCC1 (stereo not given),3.9 C
13,Cc1ccc(-c2n[nH]c(=S)n2/N=C/C=C\c2ccccc2[N+](=O)[O-])cc1,0.2 C
14,CC1CCCN(C(=O)c2ccc(COc3ccccc3Br)cc2)C1 (stereo not given),10.6 C
15,O=C(c1ccc(N2C(=O)C3CC=C(Cl)CC3C2=O)cc1)N1CCCCC1 (stereo not given),6.1 C
16,O=C(c1ccc2c(c1)OCO2)N1CCc2ccccc2C1,4.4 C
17,O=C(CSc1nc(-c2ccccc2)nn1C(=O)c1ccccc1)Nc1cccc([N+](=O)[O-])c1,-7.6 C
18,COc1ccc(OC)c(C(=O)c2ccc(C(=O)N3CCCCC3)cc2)c1,6.6 C
19,O=C(c1ccc2c(c1)OCCO2)N1CCCCC1,7.8 C
20,Cc1ccccc1CSc1nc2ccccc2c(=O)[nH]1,0.4 C
